# From PubChem BioAssay
# CHOP inhibitor – inhibitors of CHOP induction in ER stress response | inhibition, % at 10 µM | AID 2732 | CHO-K1 CHOP-promoter luciferase, tunicamycin-induced, 15-18 h | actives 3.8% (n = 220,000);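 active means compounds that reduced the stress-induced luciferase reporter signal by more than about 70% of percent inhibition, limit read from the data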;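 further: 0% = tunicamycin plus vehicle and 100% = wells without tunicamycin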
# L major viab – Leishmania major promastigote growth inhibition; Leishmania major promastigotes, resazurin fluorescence viability; inhibition, % at 10 µM; actives 9% (n = 200,000); AID 1063; in the data active means inhibition above about 50%;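 further: promastigotes grown with compound for 44 hours at 28 °C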
# WT yeast gro inh – growth inhibition of WT yeast, mitochondrial fusion screen. mitochondrial fusion phenotypic screen, WT strain. inhibition, % at 10 µM. actives 2.1% (n = 190,000); in the data active means inhibition above about 58%; tested in S. cerevisiae
# RAM network inh – yeast RAM network inhibition; S. cerevisiae dse1pr::URA3 reporter, 5-FOA growth OD615, 2 d; analog-sensitive cbk1-as2 kinase mutant strain; inhibition, % at 50 µM; AID 868; actives 1.8% (n = 190,000);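 active means inhibition above a set limit, 3 SD over mean compound inhibition, cut at about 8.4% in these data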;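 further: 0% = DMSO-only wells with no growth and 100% = 10 µM 1-NA-PP1 full growth; inhibition rescues growth on 5-FOA so higher OD means more RAM inhibition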
# An asterisk follows results filed as active; x = not tested or not shown. Sampled rows, rich in hits. Any-hit rate of the full collection: about 13%.
SMILES,CHOP inhibitor,L major viab,WT yeast gro inh,RAM network inh
Oc1ccc(/C=C/c2nc(-c3ccccc3O)n(-c3ccccc3)n2)cc1,90*,18,79*,3
CN1CCC(=NNC(=O)c2cn(-c3ccccc3)nc2-c2ccccc2)CC1,-11,8,-11,-1
COc1ccc(C)cc1S(=O)(=O)N(CC(=O)Nc1cc([N+](=O)[O-])ccc1C)c1ccc(C)c(C)c1,-2,99*,13,5
O=C(CCC(=O)N/N=C/c1cc(Cl)cc(Cl)c1O)NCc1ccccc1,25,-12,-4,1
CCCNC(=O)Cn1c(=O)/c(=C\c2ccc(-c3ccc([N+](=O)[O-])cc3)o2)s/c1=C\C(=O)C(C)(C)C,60,73*,8,9.7*
O=C(c1ccco1)N1CCN(C(=O)c2ccc(COc3ccc4c(c3)CCC4)o2)CC1,-4,83*,20,0
CCC(c1nnc(SCC(=O)Nc2ccc(C(C)=O)cc2)n1C1CCCCC1)N(C)C (stereo not given),10,61*,2,1
C=CCN1C(=O)C(Cc2ccc(Br)cc2)S/C1=N\N=C\c1ccco1 (stereo not given),32,0,9,10.0*
CCC(c1nnc(SCC(=O)Nc2cc(Cl)ccc2C#N)n1C1CCCCC1)N(C)C (stereo not given),7,77*,17,-1
CCOc1ccc(C(=O)NCC(=O)OCC(=O)N2CCCC2)cc1,8,-5,-12,4
O=C(c1ccc(Br)cc1)N(c1ccccn1)C1CCCCC1,-13,x,x,x
O=C(O)CCn1c(C2CCCCC2)nc2ccccc21,3,-8,8,2
Cc1cc(C(=O)COc2cccc3cccnc23)c(C)n1C,4,-4,-18,1
Cc1ccc(CNc2ncc(-c3ccc4c(c3)OCO4)n2C)cc1,-33,88*,11,2
COc1cnc(-c2ccccn2)nc1Sc1ccccc1,-6,100*,59,-1
O=C(CSc1nnc(CN2CCOCC2)n1-c1ccc(Cl)cc1)Nc1cc(Cl)ccc1O,21,7,19,11*
COc1ccc(CCNc2ccc(S(=O)(=O)N3CCCC3)cc2[N+](=O)[O-])cc1,9,-2,15,11*
COc1ccc2cc(C(=O)C3CCCN(C(=O)Cc4c(C)noc4C)C3)ccc2c1 (stereo not given),15,11,1,0
O=C(O)CCSc1ncnc2sc(-c3ccccc3)cc12,88.9*,x,x,x
COc1ccc(Sc2nc(-c3ccccn3)ncc2OC)cc1,52,101*,63,-1
O=C(CN1C(=O)C(=O)N(C2CCCC2)C1=O)Nc1ccc(N2CCOCC2)cc1,-7,-1,-7,1
CCN1CCCC1CNC(=O)c1c(O)c2c([nH]c1=O)CCCC2 (stereo not given),-19,52*,0,1
O=C(CSc1nc2ccccc2c(=O)n1-c1ccc(F)cc1F)Nc1ccc2c(c1)CCC2,37,99*,-7,6
O=[N+]([O-])c1cc(S(=O)(=O)N2CCCC2)ccc1N/N=C/c1cccnc1,33,60*,-11,0
COc1ccc(NC(=O)C2CC(=O)n3cnnc3S2)cc1 (stereo not given),-4,98*,5,3
SMILES,CHOP inhibitor,L major viab,WT yeast gro inh,RAM network inh
Oc1ccccc1C1Nc2cccc3cccc(c23)N1,26,-6,-23,5
c1ccc(CCn2c(C3CC3)nc3ccccc32)cc1,-18,63*,-5,2
COc1ccccc1-c1cc2nc(C)cc(C)n2n1,-28,x,x,x
CCC1CCC(C(=O)NC(CCSC)C(=O)NCCN(CC(C)C)CC(C)C)CC1 (stereo not given),60,15,-20,1
Cc1ccc(C)c(S(=O)(=O)Nc2ccc3sc(C)nc3c2)c1,20,95*,23,0
CCOc1ccc(OCc2cccc(C(=O)O)c2)cc1,109*,x,26,2
O=C(COC(=O)c1ccccc1)Nc1cccc(S(=O)(=O)NC2=NCCCCC2)c1,-1,-3,2,0
Cc1ccc(N(Cc2ccc(C(=O)NN=C3CCN(C)CC3)cc2)S(C)(=O)=O)cc1C,28,34,2,2
O=C(Nc1cccc(S(=O)(=O)NC2=NCCCCC2)c1)c1cc(-c2ccccc2Cl)nc2ccccc12,-4,45,-6,11*
CCOC(=O)c1ccccc1-c1cn2cc(Cl)ccc2n1,-11,16,9,0
COc1ccc(-c2nnc(CSc3nc4ccccc4c(=O)n3C)o2)cc1OC,29,18,16,2
Cn1c(C(=O)N2CCCC(C(=O)NCCCSC3CCCCC3)C2)cc2sccc21 (stereo not given),74*,13,14,4
CCOc1ccccc1OCCC(=O)Nc1ccc(F)c(Cl)c1,59,1,-15,4
c1cc(CNc2ccc3c(c2)OCO3)ccn1,-33,36,-3,1
Cc1nc(Cl)sc1C(=O)Nc1ccc(Cl)cc1,42,-11,16,-1
CS(=O)(=O)N1CCC(C(=O)NCc2ccc(F)cc2)CC1,22,-8,1,3
O=C(CN1C(=O)NC2(CCCCCCC2)C1=O)NCc1cccs1,-15,-2,-1,-2
Cc1ccc(-n2c(SCC(=O)Nc3cccc(S(=O)(=O)NC4=NCCCCC4)c3)nc3ccccc3c2=O)cc1,19,-2,-1,9.8*
Cc1ccc(CNc2ccc3c(c2)OCO3)cc1,-31,100*,20,1
CCN=C1S/C(=C\c2sccc2C)C(=O)N1CC,3,-2,3,2
Cn1c(-c2cccc([N+](=O)[O-])c2)cnc1NCc1cccc([N+](=O)[O-])c1,30,33,-7,2
COc1ccc([N+](=O)[O-])cc1NC(=O)c1ccc(C)o1,2,7,1,2
CCC(c1nnc(SCC(=O)Nc2cccnc2Cl)n1-c1ccccc1)N(C)C (stereo not given),41,-2,-9,1
O=[N+]([O-])c1cc(S(=O)(=O)N2CCCC2)ccc1NCCc1ccccc1,-14,58*,-21,9.7*
COc1cnc(N(C)C)nc1Sc1ccc(Cl)cc1,33,-3,16,0
SMILES,CHOP inhibitor,L major viab,WT yeast gro inh,RAM network inh
O=C(c1sc2cccc(F)c2c1Cl)N1CCN(c2ncccn2)CC1,4,77*,2,3
COc1ccc(CS(=O)(=O)/C(Cl)=C(/Cl)C(=O)Nc2ccc(OC)nc2)cc1,x,32,63*,5
COc1ccc(C(=O)c2cnc3cc4c(cc3c2C)OCO4)cc1,-4,12,16,1
CCOC(=O)CSc1nc(-c2ccccn2)ncc1OC,-39,1,22,3
CC(C)(C)NC(=O)NCC1CCCC1NC(=O)NC(C)(C)C (stereo not given),1,x,x,x
O=C(CSc1nc2ccccc2c(=O)n1-c1ccccc1F)Nc1ccc2c(c1)CCC2,48,98*,-10,5
